Results from publication PMC7862700, “An all-to-all approach to the identification of sequence-specific readers for epigenetic DNA modifications on cytosine”.

Experiments:
Test in all cases: DAPPL (digital affinity profiling via proximity ligation, sequencing); 10 mM Tris-HCl pH 7.5, 50 mM NaCl, 1 mM DTT, 4% glycerol, room temperature, 30 min; GST-TFs on glutathione beads, 16-mer random dsDNA library, 0.1% formaldehyde crosslink after washing; high values mean tight binding
Settings in all cases: protein: recombinant; tags: N-terminal GST; dsDNA, one strand shown
FLI1 = target: T1, FLI1 (Homo sapiens, UniProt Q01543 1-452)
T1 sequence: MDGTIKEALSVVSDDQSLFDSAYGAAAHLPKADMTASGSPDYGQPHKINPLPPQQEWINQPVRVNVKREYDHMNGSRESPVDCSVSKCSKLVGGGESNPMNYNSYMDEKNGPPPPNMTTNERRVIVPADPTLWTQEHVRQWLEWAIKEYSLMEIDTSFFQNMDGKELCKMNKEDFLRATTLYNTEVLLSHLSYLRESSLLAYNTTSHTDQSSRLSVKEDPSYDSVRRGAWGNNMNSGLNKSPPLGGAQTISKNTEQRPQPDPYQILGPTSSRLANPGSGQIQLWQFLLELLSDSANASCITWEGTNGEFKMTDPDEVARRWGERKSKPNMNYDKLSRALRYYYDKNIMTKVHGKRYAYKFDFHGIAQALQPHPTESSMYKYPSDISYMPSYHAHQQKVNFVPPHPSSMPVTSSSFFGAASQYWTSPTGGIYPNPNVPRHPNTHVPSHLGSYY
In short: (§1)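 Human transcription factors were made in yeast as GST fusions, captured on glutathione beads and barcoded with DNA. With a tag-only sample included, the pool was incubated with 200 nmole of a random double-stranded 16-mer DNA library in Tris/NaCl/DTT/glycerol buffer at room temperature for 30 min, then crosslinked with 0.1% formaldehyde after washing, ligated by proximity, amplified and sequenced. For binding signal, each hexamer's read frequency for a factor is divided by its frequency for the tag-only sample.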

ELK1 = target: T2, ELK1 (Homo sapiens, UniProt P19419 1-428)
T2 sequence: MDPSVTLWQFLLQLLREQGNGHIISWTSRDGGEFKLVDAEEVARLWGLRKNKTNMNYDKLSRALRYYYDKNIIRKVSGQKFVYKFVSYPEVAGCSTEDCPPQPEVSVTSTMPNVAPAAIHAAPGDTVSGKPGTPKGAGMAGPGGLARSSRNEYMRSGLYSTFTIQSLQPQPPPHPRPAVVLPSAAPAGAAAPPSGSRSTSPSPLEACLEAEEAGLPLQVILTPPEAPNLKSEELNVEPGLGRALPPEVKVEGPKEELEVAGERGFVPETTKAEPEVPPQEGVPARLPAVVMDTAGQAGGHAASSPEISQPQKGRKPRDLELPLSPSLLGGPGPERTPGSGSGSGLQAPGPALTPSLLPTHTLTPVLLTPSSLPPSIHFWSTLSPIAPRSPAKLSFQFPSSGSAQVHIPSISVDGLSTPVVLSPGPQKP
In short: as §1

GABPA = target: T3, GABPA (Homo sapiens, UniProt Q06546 1-454)
T3 sequence: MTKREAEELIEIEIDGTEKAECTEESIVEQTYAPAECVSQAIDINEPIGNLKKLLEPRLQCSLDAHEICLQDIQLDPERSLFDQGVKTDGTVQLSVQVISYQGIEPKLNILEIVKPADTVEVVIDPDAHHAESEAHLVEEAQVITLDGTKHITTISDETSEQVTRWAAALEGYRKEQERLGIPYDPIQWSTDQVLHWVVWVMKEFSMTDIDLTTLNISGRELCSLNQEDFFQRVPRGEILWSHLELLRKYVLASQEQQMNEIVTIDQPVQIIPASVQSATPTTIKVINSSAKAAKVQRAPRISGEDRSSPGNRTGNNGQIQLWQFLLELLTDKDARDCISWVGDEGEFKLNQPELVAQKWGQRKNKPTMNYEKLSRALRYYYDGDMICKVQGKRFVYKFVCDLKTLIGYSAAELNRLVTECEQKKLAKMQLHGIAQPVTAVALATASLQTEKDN
In short: as §1

ELF1 = ELF1 (Homo sapiens, UniProt P32519 1-619)
In short: as §1

EHF = target: T4, EHF (Homo sapiens, UniProt Q9NZC4 1-300)
T4 sequence: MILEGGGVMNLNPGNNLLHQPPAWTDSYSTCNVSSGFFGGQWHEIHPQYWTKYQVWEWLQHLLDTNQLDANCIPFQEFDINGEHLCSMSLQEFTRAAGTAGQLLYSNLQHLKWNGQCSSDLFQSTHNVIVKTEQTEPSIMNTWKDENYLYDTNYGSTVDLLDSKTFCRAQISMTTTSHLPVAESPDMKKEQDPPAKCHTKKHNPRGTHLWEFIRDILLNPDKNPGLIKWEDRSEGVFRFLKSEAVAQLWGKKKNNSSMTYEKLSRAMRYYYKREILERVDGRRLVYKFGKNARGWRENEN
In short: as §1

SPIB = SPIB (Homo sapiens, UniProt Q01892 1-262)
In short: as §1

ELK3 = target: T5, ELK3 (Homo sapiens, UniProt P41970 1-407)
T5 sequence: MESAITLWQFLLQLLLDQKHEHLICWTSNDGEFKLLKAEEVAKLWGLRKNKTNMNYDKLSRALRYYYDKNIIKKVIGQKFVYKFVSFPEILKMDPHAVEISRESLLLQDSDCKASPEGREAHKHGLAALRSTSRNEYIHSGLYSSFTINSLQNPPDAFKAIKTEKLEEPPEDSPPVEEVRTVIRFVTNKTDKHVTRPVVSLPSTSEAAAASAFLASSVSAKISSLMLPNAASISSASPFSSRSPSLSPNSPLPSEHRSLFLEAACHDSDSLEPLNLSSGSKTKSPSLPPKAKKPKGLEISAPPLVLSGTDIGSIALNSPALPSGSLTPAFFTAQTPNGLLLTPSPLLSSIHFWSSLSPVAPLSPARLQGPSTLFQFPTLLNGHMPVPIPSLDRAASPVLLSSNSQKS
In short: as §1

SPIC = target: T6, SPIC (Homo sapiens, UniProt Q8N5J4 1-248)
T6 sequence: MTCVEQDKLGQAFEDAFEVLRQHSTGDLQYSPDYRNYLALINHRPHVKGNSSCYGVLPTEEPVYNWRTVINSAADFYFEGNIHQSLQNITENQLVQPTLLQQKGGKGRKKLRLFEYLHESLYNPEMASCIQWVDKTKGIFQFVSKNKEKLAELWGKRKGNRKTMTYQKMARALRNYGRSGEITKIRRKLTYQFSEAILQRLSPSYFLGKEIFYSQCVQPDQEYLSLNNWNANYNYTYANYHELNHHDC
In short: as §1

ELF4 = ELF4 (Homo sapiens, UniProt Q99607 1-663)
In short: as §1

Chain of ELF4 (Q99607 whole entry): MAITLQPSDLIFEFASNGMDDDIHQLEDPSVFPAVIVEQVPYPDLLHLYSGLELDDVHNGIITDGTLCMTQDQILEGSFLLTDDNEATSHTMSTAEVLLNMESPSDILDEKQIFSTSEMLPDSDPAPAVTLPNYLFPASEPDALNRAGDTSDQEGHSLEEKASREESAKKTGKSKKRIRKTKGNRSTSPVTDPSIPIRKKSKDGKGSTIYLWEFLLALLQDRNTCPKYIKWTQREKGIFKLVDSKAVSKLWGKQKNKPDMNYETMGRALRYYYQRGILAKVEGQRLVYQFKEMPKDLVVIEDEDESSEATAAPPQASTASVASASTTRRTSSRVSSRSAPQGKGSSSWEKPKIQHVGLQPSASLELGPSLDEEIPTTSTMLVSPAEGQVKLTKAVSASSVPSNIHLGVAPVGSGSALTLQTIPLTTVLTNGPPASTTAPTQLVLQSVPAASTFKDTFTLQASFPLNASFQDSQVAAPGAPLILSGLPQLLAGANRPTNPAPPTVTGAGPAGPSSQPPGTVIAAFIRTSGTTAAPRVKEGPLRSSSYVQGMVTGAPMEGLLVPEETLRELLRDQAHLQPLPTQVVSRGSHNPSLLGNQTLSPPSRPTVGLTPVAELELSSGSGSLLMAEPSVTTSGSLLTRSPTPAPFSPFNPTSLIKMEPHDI
Chain of ELF1 (P32519 whole entry): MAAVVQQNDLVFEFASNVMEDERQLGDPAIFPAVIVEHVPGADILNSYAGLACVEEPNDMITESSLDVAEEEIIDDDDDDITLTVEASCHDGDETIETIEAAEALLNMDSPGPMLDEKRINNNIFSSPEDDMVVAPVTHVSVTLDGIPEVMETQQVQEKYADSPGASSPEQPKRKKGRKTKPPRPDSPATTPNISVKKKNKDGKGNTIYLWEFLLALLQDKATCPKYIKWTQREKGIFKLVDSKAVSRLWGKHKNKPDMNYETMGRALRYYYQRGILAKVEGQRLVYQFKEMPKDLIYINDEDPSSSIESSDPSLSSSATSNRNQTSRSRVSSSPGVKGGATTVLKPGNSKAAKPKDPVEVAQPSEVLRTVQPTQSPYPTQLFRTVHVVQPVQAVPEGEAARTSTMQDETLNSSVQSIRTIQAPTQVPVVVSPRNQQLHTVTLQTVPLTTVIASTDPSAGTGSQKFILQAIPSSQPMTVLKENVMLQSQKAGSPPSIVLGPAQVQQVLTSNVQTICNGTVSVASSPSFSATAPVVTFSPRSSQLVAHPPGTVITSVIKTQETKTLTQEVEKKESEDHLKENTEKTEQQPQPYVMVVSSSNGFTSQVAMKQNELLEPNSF
Chain of SPIB (Q01892 whole entry): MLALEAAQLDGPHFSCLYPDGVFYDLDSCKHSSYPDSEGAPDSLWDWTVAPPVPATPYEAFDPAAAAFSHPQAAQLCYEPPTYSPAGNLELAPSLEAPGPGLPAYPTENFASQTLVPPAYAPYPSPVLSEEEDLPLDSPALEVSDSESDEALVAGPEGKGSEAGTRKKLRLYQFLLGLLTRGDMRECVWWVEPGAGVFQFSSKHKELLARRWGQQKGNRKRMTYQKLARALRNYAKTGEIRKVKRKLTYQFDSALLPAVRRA

## CGTTGC
FLI1
  binding signal: 1.09 fold enrichment (6-mer frequency, TF over GST control)
ELK1
  binding signal: 1.19 fold enrichment (6-mer frequency, TF over GST control)
GABPA
  binding signal: 1.04 fold enrichment (6-mer frequency, TF over GST control)
ELF1
  binding signal: 1.11 fold enrichment (6-mer frequency, TF over GST control)
EHF
  binding signal: 1.07 fold enrichment (6-mer frequency, TF over GST control)
SPIB
  binding signal: 1.18 fold enrichment (6-mer frequency, TF over GST control)
ELK3
  binding signal: 1.04 fold enrichment (6-mer frequency, TF over GST control)
SPIC
  binding signal: 1.25 fold enrichment (6-mer frequency, TF over GST control)
ELF4
  binding signal: 1.06 fold enrichment (6-mer frequency, TF over GST control)
